Laboratory results taken from PubChem BioAssay (Tox21).
Inconclusive results are not listed. Active and inactive are the calls of the source. Unless noted, calls follow the shape of the full dose curve.

Legend:
[1] = qHTS assay to identify small molecule antagonists of the vitamin D receptor (VDR) signaling pathway - cell viability counter screen (AID 743225; active = well fitted curve in the direction sought with a large enough effect in the repeat runs; an effect the other way counts as inactive or inconclusive; also: nearly all actives have a fitted effect of over 50% in size)
In short: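 HEK293T VDR-bla; cpd + 1a,25-(OH)2D3 3 nM final, 16 h 37C/5% CO2; B/G FRET substrate 2 h RT; then CellTiter-Glo 30 min RT, luminescence.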

[2] = qHTS assay to identify small molecule agonists of the NFkB signaling pathway (AID 1159509; active = well fitted curve in the direction sought with a large enough effect in the signal ratio in the repeat runs, not every such curve was filed as active; the % refers to the signal ratio; also: series mostly up to about 61 µM)
In short: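 ME-180 NFkB-bla, 2,000 cells/well, overnight plating; cpd pinned in DMSO, 5 h 37 C; B/G FRET substrate 1.5 h RT; ex 405, em 460/530 nm.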

[3] = qHTS assay to identify small molecule agonists of the NFkB signaling pathway - cell viability counter screen (AID 1159515); also: series mostly up to about 61 µM; nearly all actives have a fitted effect of over 55% in size
In short: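 5 hr compound treatment of NFkB-bla ME-180 cells (2,000/well, seeded overnight beforehand), followed by reporter substrate for 1.5 hr. CellTiter-Glo added afterward; luminescence after 30 min RT.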

[4] = qHTS assay to identify small molecule agonists of the endoplasmic reticulum stress response signaling pathway - cell viability counter screen (AID 1159517);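 also: HeLa cells carrying an ER stress response element beta-lactamase reporter; series mostly up to about 61 µM; nearly all actives have a fitted effect of over 50% in size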
In short: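 ESRE-bla HeLa cells, 1,500 per well, seeded overnight then treated with compounds for 5 hr at 37 C. After the beta-lactamase read, viability in the same wells is measured by CellTiter-Glo luminescence after 30 min at room temperature.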

[5] = qHTS assay to identify small molecule antagonists of the retinoid-related orphan receptor gamma (ROR-gamma) signaling pathway - cell viability counter screen (AID 1159520; active = well fitted curve in the direction sought with a large enough effect in the repeat runs; an effect the other way counts as inactive or inconclusive; also: nearly all actives have a fitted effect of over 50% in size)
In short: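 Tet-on ROR gamma CHO cells were given compounds for 2 hr, then doxycycline hyclate at 1 uM final, and incubated 16 hr at 37 C. Viability was measured as ATP content by CellTiter-Glo luminescence.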

[6] = target: Nuclear receptor ROR-gamma (Homo sapiens) (UniProt P51449); assay: qHTS assay to identify small molecule antagonists of the retinoid-related orphan receptor gamma (ROR-gamma) signaling pathway (AID 1159521; active = well fitted curve in the direction sought with a large enough effect in the repeat runs; an effect the other way counts as inactive or inconclusive;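 also: CHO cells with doxycycline inducible ROR-gamma driving an RORE luciferase reporter; top concentration of the series differs between compounds; nearly all actives have a fitted effect of over 50% in size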)
In short: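 Cells were plated, rested 4 h at 37 C, exposed to compounds for 2 h, then given 1 uM final doxycycline hyclate to induce RORγ expression. After 16 h, ONE-Glo luminescence from the ROR response element reporter was measured.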

[7] = qHTS assay to identify small molecule agonists of the AP-1 signaling pathway - cell viability counter screen (AID 1159525); also: nearly all actives have a fitted effect of over 55% in size
In short: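 AP-1-bla ME-180 cells in Opti-MEM with 0.5% dialyzed FBS, compound exposure 5 h at 37 C in 15-point titration. Viability read in the same wells as ATP content by CellTiter-Glo luminescence, normalised to tetra-n-octylammonium bromide and DMSO controls.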

[8] = qHTS assay to identify small molecule agonists of the AP-1 signaling pathway (AID 1159526)
[9] = target: Retinoic acid receptor RXR-alpha (Homo sapiens) (UniProt P19793); assay: qHTS assay to identify small molecule agonists of the RXR signaling pathway (AID 1159527); also: nearly all actives have a fitted effect of over 35% in size
Chain of Retinoic acid receptor RXR-alpha (Homo sapiens) (P19793 whole entry, looked up): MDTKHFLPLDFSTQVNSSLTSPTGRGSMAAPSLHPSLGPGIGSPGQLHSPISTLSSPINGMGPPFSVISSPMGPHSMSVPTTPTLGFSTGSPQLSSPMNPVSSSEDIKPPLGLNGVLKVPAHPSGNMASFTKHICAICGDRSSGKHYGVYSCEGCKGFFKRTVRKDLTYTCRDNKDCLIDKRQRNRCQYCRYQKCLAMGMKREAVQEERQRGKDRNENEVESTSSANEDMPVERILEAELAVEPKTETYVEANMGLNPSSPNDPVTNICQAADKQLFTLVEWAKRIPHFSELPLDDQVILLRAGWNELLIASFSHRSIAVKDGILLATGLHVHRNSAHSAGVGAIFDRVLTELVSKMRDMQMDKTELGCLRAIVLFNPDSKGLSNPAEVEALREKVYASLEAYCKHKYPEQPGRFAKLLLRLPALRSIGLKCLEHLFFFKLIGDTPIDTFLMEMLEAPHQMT
In short: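 Cells plated at 2,000/well, rested 5 hr at 37 C, pin-dosed with DMSO compound solutions, incubated 16 hr, then loaded with B/G FRET substrate for 2 hr at RT before dual-emission fluorescence reading.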

[10] = qHTS assay to identify small molecule agonists of the endoplasmic reticulum stress response signaling pathway (AID 1159516; active = well fitted activation curve with a large enough effect in the signal ratio in the repeat runs, not every such curve was filed as active; the % refers to the signal ratio)
In short: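 Reporter HeLa cells (ESRE-beta-lactamase) underwent 5 hr compound incubation at 37 C and 5% CO2 in quantitative HTS format. Detection followed 2 hr of FRET substrate loading at room temperature.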

Measured: Potency

CCCCC(C=O)CC (stereo not drawn)
not listed: [10]
inactive: all other assays above

O=C(O)CCCCCCCCC(=O)O
not listed: [5] | [10]
inactive: all other assays above

CC(=O)OCCOC(C)=O
not listed: [5]
inactive: all other assays above

C=CC(=O)OCCC(=O)O
not listed: [3]
inactive: all other assays above

COCCCN
not listed: [5] | [10]
inactive: all other assays above

O=S(=O)(O)c1ccccc1
not listed: [3]
inactive: all other assays above

CC(=O)OCc1ccccc1
not listed: [10]
inactive: all other assays above

CC(C)OC(=O)COc1ccc(Cl)cc1Cl
not listed: [10]
inactive: all other assays above

N#Cc1ccccc1
not listed: [10]
inactive: all other assays above

NCCN1CCNCC1
not listed: [5]
inactive: all other assays above

CC1(C)CC(N)CC(C)(CN)C1 (stereo not drawn)
not listed: [5]
inactive: all other assays above

CC(=O)Oc1ccc(C)cc1
not listed: [5]
inactive: all other assays above

CC1(C)NC(=O)NC1=O
not listed: [5]
inactive: all other assays above

OC1C(O)C(O)C(O)C(O)C1O (stereo not drawn)
not listed: [10]
inactive: all other assays above

COC(=O)c1cccnc1
not listed: [5]
inactive: all other assays above
